Experimental data taken from PubChem BioAssay AID651791 (National Center for Advancing Translational Sciences (NCATS), 2012).
Records with an inconclusive call do not appear. The source made the active and inactive calls. Calls follow the shape of the dose curve; as a rule, active = well fitted inhibition curve with a large enough effect; inconclusive = small, poorly fitted or top-dose-only effect; inactive = no such curve, though single readings can be large or run the other way.

Experiment: InCell qHTS Assay for Inhibitors of the mTORC1 Signaling Pathway in MEF (Tsc2-/-, p53-/-) Cells: Hit Validation;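 also: phospho-S6 Ser235/236 signal normalized to propidium iodide cell count per well; nearly all actives have a fitted effect of over 75% in size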
Settings: phospho-rpS6 immunofluorescence, 24 h; activity change, negative = inhibition: at 38.3 µM (top of the series)
Potency is read from the fitted curve at half-maximal effect.

Structure (SMILES)	activity change, negative = inhibition [%]	Potency
O=S(=O)(c1ccccc1)n1nc(-c2ccc(Cl)cc2)nc1NCc1ccccc1	-5.06	
CCOc1cc(CNc2ccc(O)cc2)ccc1OCc1ccc(Cl)cc1	-100	
CCC(C)Sc1oc(-c2ccco2)nc1S(=O)(=O)c1ccc(C)cc1 (configuration not stated)	-100	
CCOC(=O)C1CCN(c2cc3c(cc2NC(=O)c2ccccc2Cl)n(C)c(=O)n3C)CC1	-12.8	
CCOc1ccc(N(C(C)C(=O)Nc2cc(Cl)ccc2OC)S(C)(=O)=O)cc1 (configuration not stated)	-100	
CC(=O)Nc1ccc2nc(-c3cc(C)ccc3C)[nH]c2c1	-100	
CCC(C)S(=O)(=O)c1oc(-c2cccs2)nc1S(=O)(=O)c1ccccc1 (configuration not stated)		1.17 µM (active)
CCC(=O)C1=C(c2ccc(Cl)cc2)N(C(=O)CC)n2c(C)nnc2S1		2.61 µM (active)
O=C(Nc1ccc(Cl)cc1)c1cc(S(=O)(=O)N2CCCc3ccccc32)ccc1F	-100	
CCOc1ccc(C(=O)NCCc2sc(-c3ccc(C)cc3)nc2C)cc1	-100	
O=C(Nc1cccc(NC(=O)c2ccccc2Cl)c1)c1cccc(Br)c1	-100	
CCC(C)n1c(SCc2c(F)cccc2Cl)nc2ccsc2c1=O (configuration not stated)	-100	
Cc1n[nH]c(C)c1S(=O)(=O)N(CC(=O)Nc1ccc(C(F)(F)F)cc1)c1ccc(C(C)C)cc1	-23.7	
CC(C)(C)c1ccc(-c2nc(S(=O)(=O)c3ccccc3)c(N3CCOCC3)o2)cc1	-100	
COc1ccc(OCc2nc3c4c(-c5ccccc5)c(-c5ccccc5)oc4ncn3n2)cc1	-100	
CS(=O)(=O)N(CC(=O)NCCc1ccccc1)c1cc(C(F)(F)F)ccc1Cl	-100	
CC(C)OCCCn1c(=O)c2ccccc2n2c(-c3ccc(F)cc3)nnc12	-100	
CCOc1ccccc1Nc1nc(-c2cccc(Cl)c2)c2c(n1)-c1ccccc1OC2	-100	
COc1ccc(S(=O)(=O)NCCc2sc3nc(-c4ccc(C)cc4)nn3c2C)cc1F	-100	

Structure (SMILES)	activity change, negative = inhibition [%]	Potency
CC(C)Oc1ccc(CNC(=O)c2ccc3nc(SCc4ccc(F)cc4)n(C)c3c2)cc1	-100	
COc1ccc(-c2noc(CSc3nc(N)cc(=O)[nH]3)n2)cc1	-100	
CC1C(=O)N2CCCc3cc(S(=O)(=O)Nc4ccc(Br)cc4F)cc1c32 (configuration not stated)		14.7 µM (active)
O=C(NCCN1CCN(c2cccc(Cl)c2)CC1)Nc1ccccc1C(F)(F)F	-100	
Cc1cccc(N2CCN(C(=O)c3ccc(CS(=O)c4cccc(Cl)c4)o3)CC2)c1C (configuration not stated)	-17.3	
CCOc1cc(C2CC(=O)Nc3cc4c(cc32)OCCO4)ccc1O (configuration not stated)	-100	
O=C(Nc1ccc(F)c(Cl)c1)c1cc(S(=O)(=O)N2CCCc3ccccc32)ccc1F	-100	
CCN(CC)CCOC(=O)c1ccc(NC(=O)c2nn(-c3ccc(C)cc3)c(=O)c3c2c2ccccc2n3C)cc1		3.29 µM (active)
CN(CCCNC(=O)c1cc2c(Cl)nc3ccccc3c2s1)Cc1ccccc1	-100	
CCCOC(=O)c1c(C)oc2c1cc(NS(=O)(=O)c1ccc(OCC)cc1)c1ccccc12	-15.2	
O=C(NCCSc1c(-c2ccc(F)cc2)[nH]c2ccccc12)c1ccc(S(=O)(=O)N2CCOCC2)cc1	-100	
Cc1cccc(-n2nnnc2S(C)(=O)=O)c1		3.29 µM (active)
CCOc1ccc(NC(=O)N(Cc2c[nH]c3ccccc23)C2CCCCCC2)cc1	-100	
CC(=O)N1CCCc2cc(S(=O)(=O)N(Cc3ccccc3)C(C)C)ccc21	-100	
CC1CCN(S(=O)(=O)c2ccc3nc(Nc4cccc(C(F)(F)F)c4)ccc3c2)CC1	-100	
Cc1ccc(CS(=O)(=O)c2ncc(Cl)c(C(=O)Nc3nnc(C(C)C)s3)n2)cc1		6.56 µM (active)
CCN(CC)Cc1c(NC(=O)c2ccc(OC)cc2)sc2c1CCCC2	1.72	
CCOC(=O)N1CCN(Cc2nc3cc(NC(=O)c4ccc(F)cc4)ccc3n2C(C)C)CC1	-100	
